The list is not random: actives were taken first. Their share in the collection is about 1.2%.
VLA-4 inh – inhibition in human VLA-4 binding assay, primary screen, VLA-4 allosteric modulator project, MLPCN library, flow cytometry, VLA-4 expressing cells; actives 0.2% (n = 330,000); ligand binding flow cytometry; inhibition, % (about 7 µM as worked out from the volumes in the protocol); AID 2557, 2010; in the data active means inhibition above about 50%
SKN-1 inh – suppressors of acrylamide-induced Pgst-4::GFP reporter in worms, primary screen, SKN-1 inhibitor project, whole organism, uHTS, GFP/RFP fluorescence ratio, strain VP596 | AID 624304, 2012 | inhibition, % at 21.8 µM | actives 0.49% (n = 360,000) | C. elegans VP596 Pgst-4::GFP/RFP ratio, 24 h;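 active means interference check ratio from 0.5 to 1.5 plus GFP to RFP signal ratio inhibition reaching or exceeding a fixed threshold, cut at about 30% in these data, passing the limit was not always enough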
Platelet DG rel – inhibitors of platelet dense granule secretion, primary screen, cell-based, MLPCN, human platelets. human platelet-rich plasma, SFLLRN dense granule ATP release, luminescence. inhibition, %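 (compounds screened at 7.5 µM in platelet-rich plasma)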. actives 0.22% (n = 300,000). AID 1663, 2009;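 active means mean replicate score, as percent of positive control, at or above 50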
Yeast superoxide – reduction of superoxide in aged yeast, primary screen, HTS | AID 2690, 2010 | actives 0.18% (n = 330,000) | S. cerevisiae aged cells, superoxide DHE fluorescence; active compounds read low | superoxide response (% of plate mean), % at 10 µM;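 active means superoxide response under a set limit, about three screen SD below normal, cut at about 65% in these data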;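 further: yeast aged for seven days with compound at 30 °C before DHE staining; 100% = average MFI of all compound-treated wells on the plate with controls excluded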
ABCB6 inh 2 – ABCB6 transporter inhibitors, primary screen, K562-ABCB6 cells, flow cytometry, MLPCN library. ATP-binding cassette sub-family B member 6 (Homo sapiens), Q9NP58. K562-ABCB6 porphyrin accumulation, 1 h; active compounds read low. fluorescence ratio to DMSO, % at 10 µM. actives 0.19% (n = 360,000);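 active means fluorescence ratio to DMSO below 75%, the collection mean minus 3 SD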;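 further: signal is porphyrin accumulated inside mitochondria; 100% equals median channel fluorescence of DMSO control wells; lower ratio means ABCB6 inhibition with less porphyrin fluorescence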
Target sequence (Q9NP58 whole entry, looked up): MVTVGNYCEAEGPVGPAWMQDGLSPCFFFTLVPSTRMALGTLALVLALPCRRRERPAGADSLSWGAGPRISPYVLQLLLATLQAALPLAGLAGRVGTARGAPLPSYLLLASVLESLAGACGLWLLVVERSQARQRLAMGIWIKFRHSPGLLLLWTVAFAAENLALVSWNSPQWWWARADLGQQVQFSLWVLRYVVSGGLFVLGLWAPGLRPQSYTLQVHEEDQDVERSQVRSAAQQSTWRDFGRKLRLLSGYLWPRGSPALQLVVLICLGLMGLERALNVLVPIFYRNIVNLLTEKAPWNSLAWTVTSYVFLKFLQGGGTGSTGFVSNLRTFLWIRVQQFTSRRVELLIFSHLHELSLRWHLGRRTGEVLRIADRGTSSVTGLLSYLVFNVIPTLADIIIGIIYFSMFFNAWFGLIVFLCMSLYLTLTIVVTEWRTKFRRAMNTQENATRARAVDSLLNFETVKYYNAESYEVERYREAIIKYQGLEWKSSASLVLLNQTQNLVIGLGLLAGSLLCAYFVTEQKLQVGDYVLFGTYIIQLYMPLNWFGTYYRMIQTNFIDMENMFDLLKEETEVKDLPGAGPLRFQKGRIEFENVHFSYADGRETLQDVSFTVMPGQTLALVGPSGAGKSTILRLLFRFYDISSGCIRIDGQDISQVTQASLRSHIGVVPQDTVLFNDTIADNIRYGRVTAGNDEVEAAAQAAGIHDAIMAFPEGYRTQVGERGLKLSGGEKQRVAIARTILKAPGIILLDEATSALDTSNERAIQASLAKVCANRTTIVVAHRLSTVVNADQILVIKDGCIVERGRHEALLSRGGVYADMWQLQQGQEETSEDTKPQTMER
Superoxide pick – superoxide lowering in aged yeast cells, confirmation, cherry picked compounds; shares compounds with Yeast superoxide; S. cerevisiae aging, superoxide DHE fluorescence; active compounds read low; superoxide response (% of plate), % at 10 µM; actives 1% (n = 850); AID 434994, 2010;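 active means superoxide signal below 65% of the plate average of sample wells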;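 further: cells aged with compound for 7 days at 30 degrees C before staining; 100% equals mean DHE fluorescence of all compound wells on the plate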
DHE fluor count – DHE quenching or ROS scavenging interference in aged yeast, artefact control for yeast caloric restriction mimetic project, S. cerevisiae BY4741, flow cytometry | fluorescence response, % at 10 µM | DHE fluorescence; active compounds read low | 850 tested, under 10 active | shares compounds with Yeast superoxide;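 active means fluorescence response below 15%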;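 further: percent of the mean fluorescence averaged over all compound wells on the plate; lower means stronger quenching of DHE signal or ROS scavenging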
ABCB6 inh CP1 – ABCB6 transporter inhibitors, confirmation, K562-ABCB6 cells, flow cytometry, cherry pick 1; shares compounds with ABCB6 inh 2; 700 tested, under 10 active; K562-ABCB6 porphyrin accumulation, 1 h; active compounds read low; ratio response (% of DMSO), % at 10 µM;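 active means repeat-averaged ratio response below 75% of DMSO, the collection mean minus 3 SD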;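 further: median porphyrin fluorescence at 575 nm with 488 nm excitation from mitochondria; lower ratio means less porphyrin signal so ABCB6 inhibition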
Starred values were filed as active, the others as inactive; . = no result shown.

SMILES	VLA-4 inh	SKN-1 inh	Platelet DG rel	Yeast superoxide	ABCB6 inh 2	Superoxide pick	DHE fluor count	others
O=C(CSc1nnc(-c2ccc(O)cc2)n1Cc1ccco1)N1CCc2ccccc2C1	-1.3	-41.0	-5.7	60.4*	93.0	92.2	92.0
O=C(Nc1ccccc1)Nc1nnc([C@@H]2C[C@H](O)[C@@H](CO)O2)s1	.	12.2	.	.	90.0	.	.
CCCCc1cc(=O)oc2cc(OCC(=O)N3CCC(C(=O)O)(c4ccccc4)CC3)ccc12	-5.7	18.7	-2.8	64.0*	100.0	112.7	94.8
CC12CCCC[C@@H]1CCC1C2CCC2(C)C1CC[C@@]2(O)CNCCO (stereo partly specified)	3.7	14.7	.	88.6	95.0	102.6	94.0
COC(=O)c1c(C)[nH]c(C(=O)C(C)OC(=O)C2CC(=O)N(c3ccc(C)cc3)C2)c1C (stereo unspecified)	-17.4	-2.0	.	100.4	89.0	.	.
CCn1c(=O)c2c(O)cc(=O)oc2c2ccccc21	-2.8	-23.3	-0.8	47.9*	94.0	81.8	101.3
CC1(C(=O)NCc2ccccc2)CCC(=O)N1CCCn1ccnc1 (stereo unspecified)	.	-0.4	.	.	98.0	.	.
CCOC(=O)CSc1nc(NC#N)nc(N(CC)CC)n1	-6.3	18.9	-1.7	107.2	103.0	.	.
CN(CC(=O)Nc1ccc(F)cc1)C(=O)COC(=O)c1cccc(N(C)C)c1	-6.8	-3.4	.	79.6	95.0	.	.
O=C(c1ccc(COc2ccccc2Br)o1)N1N=C(C(F)F)CC1(O)C(F)F (stereo unspecified)	5.4	5.2	3.9	114.8	96.0	.	.	ABCB6 inh CP1=101.0
CC(=O)Nc1ccc(Nc2nnc(-c3ccc(C)c(S(N)(=O)=O)c3)c3ccccc23)cc1	-12.4	-0.9	-0.9	90.2	181.0	105.9	89.9
Nc1cc2c3c(cccc3c1)C(=O)N(CCN1CCCC1)C2=O	-84.0	11.8	-5.2	48.1*	122.0	100.5	105.3
CCOc1ccccc1C(=O)N1c2ccccc2Sc2ccccc21	-1.0	-3.8	-10.0	57.2*	105.0	85.8	93.5
Cc1cc(N/C=C/C(=O)c2ccccc2)ccc1Br	16.8	18.3	9.8	98.8	102.0	.	.
Cc1nc2c(C(=O)NCCC(C)C)c[nH]n2c(=O)c1Cc1ccccc1F	10.4	7.2	-4.8	98.4	102.0	.	.	ABCB6 inh CP1=100.0
COc1ccc(Cc2c(-c3ccc(C)cc3)nc3cc(C)c(Br)c(C)n23)c(C)c1	.	3.6	.	.	101.0	.	.
Nc1nc(N)c2cc(S(=O)(=O)c3ccc4ccccc4c3)ccc2n1	.	1.1	.	.	94.0	.	.
CC(C)Oc1cc(F)ccc1-c1cc(C(=O)NCc2ccccn2)[nH]n1	.	-1.1	.	.	97.0	.	.
CCOc1ccc(Cl)cc1-c1cc(C(=O)NCc2cccc(C(F)(F)F)c2)[nH]n1	.	-7.6	.	.	99.0	.	.
N#Cc1ccc(NC(=O)CN2CCN(c3ccccn3)CC2)cc1	28.8	6.7	-1.9	98.5	98.0	97.3	102.2
Cc1cc(C)cc(CC(=O)N2CCC2(C)C(=O)NS(=O)(=O)c2ccc(C#N)cc2)c1 (stereo unspecified)	.	5.8	.	.	93.0	.	.	ABCB6 inh CP1=103.0
CN(C)c1ccc(/C=C(\C#N)C(=O)c2ccccc2)cc1	-4.0	21.9	2.5	67.7	108.0	.	.
NC(c1csc(Nc2ccc(C(=O)c3ccccc3)cc2)n1)C1CCCCC1 (stereo unspecified)	.	-5.5	.	.	94.0	.	.
Cn1c(NCc2ccccc2)nc2cc(-c3ccccc3)sc2c1=O	.	4.5	.	.	99.0	.	.
Cc1ccc(C(=O)N2CCN(c3ccccc3Cl)CC2)cc1[N+](=O)[O-]	2.9	-5.0	0.0	73.4	97.0	92.3	98.9
SMILES	VLA-4 inh	SKN-1 inh	Platelet DG rel	Yeast superoxide	ABCB6 inh 2	Superoxide pick	DHE fluor count	others
CCn1c2ccccc2c2cc(NC(=O)CC(C)=O)ccc21	-3.6	4.9	-1.6	95.4	99.0	100.5	93.4
Cc1cc(C)cc(CC(=O)N2CCC2(C)C(=O)NS(=O)(=O)c2cccc(OC(F)F)c2)c1 (stereo unspecified)	.	-4.0	.	.	95.0	.	.	ABCB6 inh CP1=99.0
O=C(CN1CCN(CC(=O)Nc2ccccc2Cl)CC1)Nc1ccc(F)c(F)c1	8.5	12.6	-2.8	43.5*	114.0	95.5	93.9
O=C(/C=C/c1ccccc1)NC(=S)NNC(=O)Cc1cccs1	5.4	26.5	9.7	50.5*	90.0	87.5	88.0
CC(=O)N1CCN(C(=O)c2ccc3c(c2)S(=O)(=O)c2ccccc2C3=O)CC1	-6.9	12.6	-6.3	47.1*	89.0	95.0	99.0
COc1ccc(CNC(=O)CNC(=O)c2ccc(C(C)(C)C)cc2)cc1OC	12.2	-11.2	-9.0	62.0*	100.0	104.3	88.9
COc1ccc(F)cc1S(=O)(=O)Nc1ccc(C)cc1	5.0	6.9	1.8	97.8	94.0	102.8	91.8
CCN(CC)C(=O)Cn1cnc2sc(C(=O)Nc3cc(OC)c(OC)c(OC)c3)c(C)c2c1=O	1.9	2.7	-23.2	107.3	97.0	.	.	ABCB6 inh CP1=102.0
CC(C)(c1cc(Br)c(O)c(Br)c1)c1cc(Br)c(O)c(Br)c1	3.9	-12.7	.	42.9*	101.0	95.6	125.4
CC(=O)CC1c2ccccc2C=C(c2ccsc2)N1c1ccc(-c2cccs2)cc1 (stereo unspecified)	.	2.5	.	.	109.0	.	.
CNC(=O)c1cc(Nc2nnc(-c3ccc(C)c(S(N)(=O)=O)c3)c3ccccc23)ccc1OC	-19.3	8.5	2.4	58.2*	74.0*	115.2	111.3	ABCB6 inh CP1=101.0
Nc1nc(N)c2c(ccc3c2ccn3Cc2cccc([N+](=O)[O-])c2)n1	.	9.7	.	.	94.0	.	.

Screening results from PubChem.
